Data: PubChem BioAssay AID1159580 (chemical genetic matrix, 2015)
“And” between values parts separate entries of the source, which are not always exact repeats. Identical values can stand only once. About 2,000 (36%) of roughly 5,500 compounds were called active. Not shown: some 18% with an inconclusive outcome. No stated cut-off is given here; in the data, active means normalized growth mostly below about 0.91 (no sharp cut-off); inconclusive means no clear call, values can overlap the other calls; inactive means mostly above about 0.92. The list shows a part of the results.

Assay: chemical genetic growth profiling, strain panel (AID 1159580);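 further: tested at 20 µM; growth read once vehicle control cultures reached saturation at 30 °C; 1 = growth at the plate median or of vehicle wells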
Conditions: S. cerevisiae deletion strains, growth OD

Measured: normalized growth

CCCCOc1ccc(C(=O)CCN2CCCCC2)cc1
inactive: locus YAL030W, strain snc1, stronger effect = lower value 0.977 | locus YBL061C, strain skt5, stronger effect = lower value 0.968 | locus YBR021W, strain FUR4, stronger effect = lower value 0.918 | locus YBR023C, strain chs3, stronger effect = lower value 0.95 | locus YBR171W, strain sec66, stronger effect = lower value 0.981 | locus YBR229C, strain ROT2, stronger effect = lower value 1 | locus YCL011C, strain gbp2, stronger effect = lower value 0.966 | locus YCL016C, strain dcc1, stronger effect = lower value 0.927 | locus YCR088W, strain abp1, stronger effect = lower value 0.94 | locus YDL005C, strain med2, stronger effect = lower value 0.994 | locus YDL040C, strain nat1, stronger effect = lower value 0.989 | locus YDL101C, strain DUN1, stronger effect = lower value 0.907 | locus YDL185W, strain tfp1, stronger effect = lower value 0.961 | locus YDR001C, strain nth1, stronger effect = lower value 0.992 | locus YDR101C, strain arx1, stronger effect = lower value 0.951 | locus YDR159W, strain sac3, stronger effect = lower value 0.913 | locus YDR297W, strain sur2, stronger effect = lower value 0.952 | locus YER015W, strain faa2, stronger effect = lower value 0.967 | locus YER111C, strain swi4, stronger effect = lower value 0.979 | locus YGL078C, strain dbp3, stronger effect = lower value 0.928 | locus YGL167C, strain pmr1, stronger effect = lower value 0.986 | locus YGL227W, strain vid30, stronger effect = lower value 0.997 | locus YHR079C, strain IRE1, stronger effect = lower value 1.04 | locus YIL125W, strain kgd1, stronger effect = lower value 0.957 | locus YJL092W, strain hpr5, stronger effect = lower value 0.918 | locus YJL115W, strain asf1, stronger effect = lower value 0.926 | locus YJL129C, strain trk1, stronger effect = lower value 0.899 | locus YJL154C, strain vps35, stronger effect = lower value 0.968 | locus YJL166W, strain qcr8, stronger effect = lower value 0.925 | locus YJL187C, strain SWE1, stronger effect = lower value 0.962
0.135 (active) and 0.992 (inactive): locus YHR030C, strain SLT2, stronger effect = lower value
0.415 (active) and 0.996 (inactive): locus YJL095W, strain BCK1, stronger effect = lower value
active: locus YAL013W, strain DEP1, stronger effect = lower value 0.807 | locus YAL021C, strain ccr4, stronger effect = lower value 0.871 | locus YAL026C, strain drs2, stronger effect = lower value 0.107 | locus YBR009C, strain hhf1, stronger effect = lower value 0.879 | locus YBR231C, strain swc5, stronger effect = lower value 0.866 | locus YBR279W, strain paf1, stronger effect = lower value 0.931 | locus YCL029C, strain bik1, stronger effect = lower value 0.857 | locus YCL061C, strain MRC1, stronger effect = lower value 0.875 | locus YCL069W, strain vba3, stronger effect = lower value 0.139 | locus YDL035C, strain GPR1, stronger effect = lower value 0.772 | locus YDL074C, strain BRE1, stronger effect = lower value 0.5 | locus YDL134C, strain PPH21, stronger effect = lower value 0.137 | locus YDL192W, strain arf1, stronger effect = lower value 0.54 | locus YDR069C, strain doa4, stronger effect = lower value 0.898 | locus YDR137W, strain rgp1, stronger effect = lower value 0.769 | locus YDR162C, strain NBP2, stronger effect = lower value 0.44 | locus YDR195W, strain ref2 1.29 [resistant] | locus YDR318W, strain mcm21, stronger effect = lower value 0.0958 | locus YDR334W, strain swr1, stronger effect = lower value 0.851 | locus YDR335W, strain msn5, stronger effect = lower value 0.277 | locus YDR388W, stronger effect = lower value 0.53 | locus YDR392W, strain spt3, stronger effect = lower value 0.108 | locus YDR502C, strain sam2, stronger effect = lower value 0.657 | locus YEL003W, strain gim4, stronger effect = lower value 0.888 | locus YEL037C, strain rad23, stronger effect = lower value 0.853 | locus YEL061C, strain CIN8 (second series), stronger effect = lower value 0.446 | locus YEL061C, strain CIN8, stronger effect = lower value 0.675 | locus YER016W, strain bim1, stronger effect = lower value 0.9 | locus YER110C, stronger effect = lower value 0.275 | locus YER155C, strain BEM2 (second series), stronger effect = lower value 0.146 | locus YER155C, strain BEM2, stronger effect = lower value 0.258 | locus YER167W, strain BCK2, stronger effect = lower value 0.277 | locus YFR010W, strain ubp6, stronger effect = lower value 0.815 | locus YGL086W, strain mad1, stronger effect = lower value 0.157 | locus YGL173C, strain kem1, stronger effect = lower value 0.845 | locus YGL240W, strain doc1, stronger effect = lower value 0.85 | locus YGL248W, strain PDE1, stronger effect = lower value 0.0961 | locus YGL253W, strain hxk2, stronger effect = lower value 0.252 | locus YGR078C, strain PAC10, stronger effect = lower value 0.187 | locus YGR135W, strain pre9, stronger effect = lower value 0.42 | locus YGR229C, strain SMI1, stronger effect = lower value 0.428 | locus YGR252W, strain gcn5, stronger effect = lower value 0.402 | locus YHR013C, strain ard1, stronger effect = lower value 0.707 | locus YHR027C, strain rpn1, stronger effect = lower value 0.901 | locus YHR079C, strain IRE1 (second series), stronger effect = lower value 0.854 | locus YHR094C, strain hxt1, stronger effect = lower value 0.0833 | locus YHR129C, strain ARP1, stronger effect = lower value 0.413 | locus YHR142W, strain chs7, stronger effect = lower value 0.155 | locus YHR200W, strain rpn10, stronger effect = lower value 0.838 | locus YIL066C, strain RNR3, stronger effect = lower value 0.134 | locus YIL073C, strain SPO22, stronger effect = lower value 0.281 | locus YIR030C, strain dcg1, stronger effect = lower value 0.486 | locus YJL095W, strain BCK1 (second series), stronger effect = lower value 0.734 | locus YJL134W, strain LCB3, stronger effect = lower value 0.533 | locus YJL164C, strain tpk1, stronger effect = lower value 0.883 | locus YJL168C, strain set2, stronger effect = lower value 0.468 | locus YJL187C, strain SWE1 (second series), stronger effect = lower value 0.84 | locus YJR043C, strain POL32, stronger effect = lower value 0.636
